Results as given in PubChem BioAssay.
Activity calls are given as the source filed them.

Experiments:
[1] = system: Plasmodium falciparum Sir2 (PF13_0152, Sir2A); experiment: pfSir2 binders on small-molecule microarrays, primary screen, biochemical, small-molecule microarray, 635 nm fluorescence (AID 1098); conditions: small-molecule microarray binding, fluorescence 635 nm; higher = more signal;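 also: score merges spot fluorescence intensity with its signal-to-noise ratio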
[2] = small-molecule microarray binders of probe aDKK1, primary screen, biochemical, biotinylated probe, 635/667 nm fluorescence (AID 1099); conditions: higher = more signal;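 also: score merges 667nm spot fluorescence with signal to noise across triplicate slides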
[3] = small-molecule microarray binders of probe aCHRDL2, primary screen, biochemical, biotinylated probe, 635/667 nm fluorescence (AID 1100); conditions: higher = more signal
[4] = splicing luciferase reporter signal modulators, primary screen, spliceosome inhibition project, cell-based, HEK293, splice +/- reporter (AID 1101); conditions: luminescence, 24 h, higher = more signal, called active from +8 up or from −8 down;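 also: HEK293 cells carrying a splicing-competent luciferase reporter gene; test concentration not given here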
[5] = target: Fibroblast growth factor 10 (Homo sapiens) (UniProt O15520); experiment: FGF10 binders on small-molecule microarrays, primary screen, biochemical, small-molecule microarray, 635 nm fluorescence (AID 1102); conditions: FGF10 binding, fluorescence 635 nm, higher = more signal
[6] = system: glycogen synthase kinase-3 (GSK3A per assay name; protocol says GSK3B); experiment: GSK3 binders on small-molecule microarrays, primary screen, biochemical, small-molecule microarray, 635 nm fluorescence, GSK3A (AID 1103); conditions: small-molecule microarray binding, fluorescence 635 nm; higher = more signal; also: the record names both GSK3A and GSK3B
[7] = target: Epidermal growth factor receptor (Homo sapiens) (UniProt P00533); experiment: EGFR binders on small-molecule microarrays, primary screen, biochemical, small-molecule microarray, 635 nm fluorescence (AID 1104); conditions: EGFR binding, higher = more signal;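 also: score merges 667 nm emission intensity with spot signal to noise over triplicate slides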
[8] = target: Follistatin-related protein 3 (Homo sapiens) (UniProt O95633); experiment: FSTL3 binders on small-molecule microarrays, primary screen, biochemical, small-molecule microarray, 635 nm fluorescence (AID 1105); conditions: FSTL3 binding, higher = more signal;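 also: score merges emission near 667 nm and signal to noise per printed spot across three slides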
[9] = target: Dickkopf-related protein 1 (Homo sapiens) (UniProt O94907); experiment: DKK1 binders on small-molecule microarrays, primary screen, biochemical, small-molecule microarray, 635 nm fluorescence scan (AID 1106); conditions: DKK1 binding, higher = more signal;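 also: score merges emission near 667 nm with signal to noise over three replicate slides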
[10] = system: Inhibin beta A chain (activin A); experiment: INHBA (activin A) binders on microarrays, primary screen, biochemical, small-molecule microarray, 635 nm fluorescence scan (AID 1107); conditions: small-molecule microarray binding, higher = more signal;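 also: mouse activin A protein probed at 4.33 µg/mL on printed slides; score merges bound-protein fluorescence near 667 nm with spot signal-to-noise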
[11] = system: Human papillomavirus type 1a protein E7 (residues 44-93); experiment: HPV1a E7 fragment binders on microarrays, primary screen, biochemical, small-molecule microarray, residues 44-93, 635 nm fluorescence (AID 1108); conditions: small-molecule microarray binding, fluorescence 635 nm; higher = more signal;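 also: E7 fragment applied at 1 µg/mL in TBST for 1 h at 4 C; score combines spot fluorescence with its signal to noise ratio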
[12] = modulators of HCV replicon luciferase signal, primary screen, HCV replication inhibitor project, Huh7 cells, luciferase reporter (AID 1109); conditions: 48 h, higher = more signal;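 also: huh7 hepatoma cells harbouring a luciferase neomycin HCV replicon reporter; luciferase luminescence as measure of HCV replicon replication; test concentration not given here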
[13] = target: Left-right determination factor 2 (Homo sapiens) (UniProt O00292); experiment: LEFTY2 binders on small-molecule microarrays, primary screen, biochemical, small-molecule microarray, 635 nm fluorescence scan (AID 1110); conditions: LEFTY2 binding, higher = more signal
[14] = target: Calmodulin-1 (Homo sapiens) (UniProt P0DP23); experiment: CALM1 binders on microarrays, EGTA buffer, profiling panel, biochemical, small-molecule microarray, Cy5-labelled CALM1 (AID 1111); conditions: Cy5-CALM1 binding fluorescence, higher = more signal;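 also: labelled calmodulin applied in Tris saline Tween buffer holding calcium plus EGTA and DTT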
[15] = target: Calmodulin-1 (Homo sapiens) (UniProt P0DP23); experiment: calcium-bound CALM1 binders on microarrays, profiling panel, artefact control for SMM control-protein annotation, biochemical, small-molecule microarray, Cy5-labelled CALM1, plus calcium (AID 1112); conditions: Cy5-CALM1 binding fluorescence, higher = more signal;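 also: score merges spot fluorescence with signal to noise from triplicate slides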
[16] = small-molecule microarray binders of probe aWnt5a, primary screen, biochemical, biotinylated probe, 635/667 nm fluorescence (AID 1113); conditions: higher = more signal;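 also: score merges 667 nm fluorescence intensity with signal-to-noise per printed feature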
[17] = small-molecule microarray binders of probe aShh, primary screen, biochemical, biotinylated probe, 635/667 nm fluorescence (AID 1114); conditions: higher = more signal;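 also: probe is biotin-labelled aShh protein from a stem cell growth factor screen; measures binding of labelled protein to compounds printed on the slide; score merges feature fluorescence at 667 nm with signal-to-noise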
[18] = small-molecule microarray binders of probe aNog, primary screen, biochemical, biotinylated probe, 635/667 nm fluorescence (AID 1115); conditions: higher = more signal;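 also: probe is biotinylated aNog protein used at 0.15 µg/mL for 1 h at 4 C; z-score combines 667 nm fluorescence of each spot with its signal to noise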
[19] = target: Torsin-1A-interacting protein 1 (Homo sapiens) (UniProt Q5JTV8); experiment: LAP1 binders from COS7 cell lysate, primary screen, small-molecule microarray, 635/667 nm fluorescence (AID 1116); conditions: COS7-hLAP1 lysate binding, 635 nm fluorescence, higher = more signal
[20] = target: Alpha-bungarotoxin (Bungarus multicinctus) (UniProt P60615); experiment: alpha-bungarotoxin binders on microarray, profiling panel, artefact control for SMM control protein annotation, biochemical, small-molecule microarray, Alexa647 label, 635/667 nm fluorescence (AID 1117); conditions: alpha-BTX-A647 binding fluorescence, higher = more signal
Alpha-bungarotoxin (Bungarus multicinctus), sequence (P60615 whole entry, looked up): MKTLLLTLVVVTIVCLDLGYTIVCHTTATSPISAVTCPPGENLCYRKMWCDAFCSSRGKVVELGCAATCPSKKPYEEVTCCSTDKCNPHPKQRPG

Left-right determination factor 2 (Homo sapiens), sequence (O00292 whole entry, looked up): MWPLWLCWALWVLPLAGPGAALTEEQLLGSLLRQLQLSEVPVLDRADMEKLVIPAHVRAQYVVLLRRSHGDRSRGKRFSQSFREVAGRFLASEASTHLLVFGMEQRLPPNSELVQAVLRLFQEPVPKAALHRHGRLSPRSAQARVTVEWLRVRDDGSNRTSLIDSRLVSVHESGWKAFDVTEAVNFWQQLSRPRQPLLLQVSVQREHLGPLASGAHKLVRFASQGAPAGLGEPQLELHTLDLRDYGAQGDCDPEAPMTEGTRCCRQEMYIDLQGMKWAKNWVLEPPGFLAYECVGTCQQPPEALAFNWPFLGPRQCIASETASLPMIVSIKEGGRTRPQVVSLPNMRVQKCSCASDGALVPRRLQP
Torsin-1A-interacting protein 1 (Homo sapiens), sequence (Q5JTV8 whole entry, looked up): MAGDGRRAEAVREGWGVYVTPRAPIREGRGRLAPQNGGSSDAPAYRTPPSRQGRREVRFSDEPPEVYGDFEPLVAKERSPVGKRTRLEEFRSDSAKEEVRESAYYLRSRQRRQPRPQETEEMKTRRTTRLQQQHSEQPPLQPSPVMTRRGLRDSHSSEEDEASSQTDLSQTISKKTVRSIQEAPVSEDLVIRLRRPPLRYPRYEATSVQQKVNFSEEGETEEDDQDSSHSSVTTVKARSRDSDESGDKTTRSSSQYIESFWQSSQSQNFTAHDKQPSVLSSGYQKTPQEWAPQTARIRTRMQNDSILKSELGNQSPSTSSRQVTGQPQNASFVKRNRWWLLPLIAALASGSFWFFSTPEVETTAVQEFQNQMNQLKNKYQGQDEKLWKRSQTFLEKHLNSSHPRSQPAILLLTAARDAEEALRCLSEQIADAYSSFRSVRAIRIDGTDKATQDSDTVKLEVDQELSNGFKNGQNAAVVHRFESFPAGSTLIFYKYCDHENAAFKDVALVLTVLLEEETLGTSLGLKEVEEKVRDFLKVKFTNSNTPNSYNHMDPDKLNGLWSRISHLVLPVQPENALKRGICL
Fibroblast growth factor 10 (Homo sapiens), sequence (O15520 whole entry, looked up): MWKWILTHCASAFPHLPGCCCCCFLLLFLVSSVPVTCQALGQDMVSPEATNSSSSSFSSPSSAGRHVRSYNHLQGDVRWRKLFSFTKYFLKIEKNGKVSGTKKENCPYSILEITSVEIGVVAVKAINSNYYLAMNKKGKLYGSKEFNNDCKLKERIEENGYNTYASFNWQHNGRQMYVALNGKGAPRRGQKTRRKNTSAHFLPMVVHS
Epidermal growth factor receptor (Homo sapiens), sequence (P00533 whole entry, looked up): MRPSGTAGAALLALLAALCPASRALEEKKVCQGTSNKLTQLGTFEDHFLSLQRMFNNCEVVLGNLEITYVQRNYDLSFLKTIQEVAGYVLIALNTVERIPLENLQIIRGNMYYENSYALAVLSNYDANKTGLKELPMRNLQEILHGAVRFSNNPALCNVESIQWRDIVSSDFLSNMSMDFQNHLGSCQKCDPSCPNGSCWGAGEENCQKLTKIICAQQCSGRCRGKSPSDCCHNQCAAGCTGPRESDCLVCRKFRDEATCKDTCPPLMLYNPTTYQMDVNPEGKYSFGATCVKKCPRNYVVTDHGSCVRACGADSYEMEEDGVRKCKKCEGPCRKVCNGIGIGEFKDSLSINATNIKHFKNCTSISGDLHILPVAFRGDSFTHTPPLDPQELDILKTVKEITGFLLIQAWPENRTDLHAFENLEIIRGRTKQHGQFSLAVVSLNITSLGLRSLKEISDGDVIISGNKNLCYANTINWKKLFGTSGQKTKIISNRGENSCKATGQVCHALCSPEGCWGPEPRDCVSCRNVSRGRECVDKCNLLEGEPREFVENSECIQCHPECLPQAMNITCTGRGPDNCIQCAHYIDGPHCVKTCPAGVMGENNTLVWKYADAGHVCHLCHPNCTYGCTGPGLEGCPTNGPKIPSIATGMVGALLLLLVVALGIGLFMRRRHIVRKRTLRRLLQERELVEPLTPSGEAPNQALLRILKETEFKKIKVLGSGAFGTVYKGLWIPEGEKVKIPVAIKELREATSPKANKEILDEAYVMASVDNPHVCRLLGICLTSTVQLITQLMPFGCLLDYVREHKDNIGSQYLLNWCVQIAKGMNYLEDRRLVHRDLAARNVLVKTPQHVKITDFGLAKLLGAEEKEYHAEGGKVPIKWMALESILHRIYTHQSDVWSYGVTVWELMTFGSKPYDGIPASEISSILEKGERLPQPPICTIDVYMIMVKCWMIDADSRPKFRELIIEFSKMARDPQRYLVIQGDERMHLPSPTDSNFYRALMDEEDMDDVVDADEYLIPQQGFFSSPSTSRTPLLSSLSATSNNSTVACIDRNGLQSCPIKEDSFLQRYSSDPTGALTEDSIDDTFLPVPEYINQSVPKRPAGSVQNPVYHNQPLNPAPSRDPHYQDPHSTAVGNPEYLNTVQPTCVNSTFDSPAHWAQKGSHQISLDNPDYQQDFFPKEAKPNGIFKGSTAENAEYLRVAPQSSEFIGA
Follistatin-related protein 3 (Homo sapiens), sequence (O95633 whole entry, looked up): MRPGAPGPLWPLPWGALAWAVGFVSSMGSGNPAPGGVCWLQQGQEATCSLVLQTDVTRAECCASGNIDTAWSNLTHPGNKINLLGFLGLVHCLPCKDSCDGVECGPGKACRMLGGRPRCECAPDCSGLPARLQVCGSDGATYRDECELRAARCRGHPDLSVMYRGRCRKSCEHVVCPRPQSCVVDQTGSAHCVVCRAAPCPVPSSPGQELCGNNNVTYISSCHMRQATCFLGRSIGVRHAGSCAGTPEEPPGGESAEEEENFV
Dickkopf-related protein 1 (Homo sapiens), sequence (O94907 whole entry, looked up): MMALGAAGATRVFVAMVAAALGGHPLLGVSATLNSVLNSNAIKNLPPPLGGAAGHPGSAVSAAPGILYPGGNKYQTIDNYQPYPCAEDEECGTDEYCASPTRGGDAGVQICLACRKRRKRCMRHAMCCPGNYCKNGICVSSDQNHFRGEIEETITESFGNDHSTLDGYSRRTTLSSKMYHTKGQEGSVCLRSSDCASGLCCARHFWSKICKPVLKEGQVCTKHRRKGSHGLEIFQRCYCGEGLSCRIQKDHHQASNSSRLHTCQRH

SMILES | composite z-score [1] | composite z-score [2] | composite z-score [3] | z-score [4] | composite z-score [5] | composite z-score [6] | composite z-score [7] | composite z-score [8] | composite z-score [9] | composite z-score [10] | composite z-score [11] | z-score [12] | composite z-score [13] | composite z-score [14] | composite z-score [15] | composite z-score [16] | composite z-score [17] | composite z-score [18] | composite z-score [19] | composite z-score [20]
COc1cc2c(cc1O)C(c1ccc(CN3CCCC3)cc1)N(C)CC2 (stereo not given) | 0.232 | -0.0829 | -0.275 | -0.00442 (inactive) | 0.167 | -1.27 | -0.419 | -0.567 | -0.622 | -0.172 | -1.7 | -1.02 | 0.351 | 0.571 | 0.673 | -0.173 | -0.359 | 0.452 | -0.862 | 0.0735
CC(C)CNC(=O)[C@@]1(C)c2ccccc2C(=O)N(Cc2cc(C(F)(F)F)cc(C(F)(F)F)c2)[C@H]1c1ccc(CO)cc1 | 0.386 | -0.147 | 0.587 | 0.0167 (inactive) | -0.631 | -1.02 | -0.647 | -0.522 | -0.6 | 0.32 | 0.267 | -0.447 | -0.557 | -0.438 | 0.507 | -0.175 | -0.291 | -0.318 | 0.0492 | -0.0153
CN1C(=O)C2C(C1=O)C1C=C(CCCO)C2C(C2CC2)N1Cc1cc2c(cc1Br)OCO2 (stereo not given) | 0.553 | -0.272 | 0.288 | -0.0854 (inactive) | 0.357 | 0.963 | -0.0564 | -0.0617 | 0.107 | 1.36 | 0.295 | -0.734 | 0.285 | 0.508 | 0.724 | -0.0462 | 0.0893 | 1.21 | 1.33 | 1.58
COCCOC(=O)N1C(=O)[C@@]2(c3ccccc31)[C@H](c1ccccc1OCCO)N1[C@H](c3ccccc3)[C@H](c3ccccc3)OC(=O)[C@H]1[C@@H]2C(=O)N1CCCCCCC1 | 1.91 | 3.18 | 1.76 | -1.46 (inactive) | 1.37 | 1.37 | 1.91 | 1.68 | 2.31 | 2.02 | 1.53 | -3.17 | 1.73 | 2.8 | 1.47 | 1.5 | 3.37 | 3.61 | 5.43 | 3.1
O=C(NCCN1CCOCC1)[C@@H]1c2ccccc2C(=O)N(Cc2ccccc2)[C@H]1c1ccc(CO)cc1 | 0.84 | -0.117 | 0.82 | -0.316 (inactive) | -0.765 | -1.13 | -1.81 | -0.481 | -0.667 | 0.269 | -0.639 | -0.887 | -1.45 | 0.446 | -1 | -0.219 | 0.214 | -0.224 | -1.47 | -1.06
CN1C(=O)C2C=CC(C(O)c3cc(C(F)(F)F)cc(C(F)(F)F)c3)N(Nc3ccccc3)C2C1=O (stereo not given) | 0.395 | -0.224 | 0.0811 | 1.37 (inactive) | 0.0307 | -0.107 | -0.0397 | -0.247 | -0.887 | 0.0638 | 0.792 | -1.08 | -0.715 | 0.345 | -0.151 | -0.0346 | -0.138 | 0.369 | 1.68 | 0.0299
